# M1 PAM: potentiates human M1 receptor response to acetylcholine; P11229; CHO-K1 hM1, Fluo-8 calcium fluorescence, ACh EC20; 0% = ACh EC20, 100% = maximal ACh; activation, % at 3 µM; actives 0.088% (n = 360,000); in the data active = activation above about 19%, passing the limit was not always enough
# CHO-K1 Ca antag: M1 antagonist counterscreen hit in parental CHO-K1 cells | inhibition, % at 3 µM | actives 0.6% (n = 360,000) | AID 602250 | ATP-induced calcium, Fluo-8 fluorescence;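 active = inhibition above a per-plate cutoff, the plate's mean sample inhibition plus 3 SD, cut at about 24% in these data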;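 also: 0% = DMSO plus EC80 ATP and 100% = DMSO alone without ATP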
# M1 antag: antagonists of human M1 muscarinic receptor; actives 1.3% (n = 360,000); CHO-K1 hM1, Fluo-8 calcium fluorescence, ACh EC80 antagonist; inhibition, % at 3 µM; P11229;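 active = percent inhibition above its own plate's cutoff, namely the mean of that plate's compound wells plus 3 SD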;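 also: peak over basal fluorescence ratio during 140 s after agonist addition; 0% = ACh EC80 plus DMSO and 100% = DMSO alone without agonist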
# M1 ag parental: counter-screen for M1 agonists: effect in parental CHO-K1 cells | activation, % at 3 µM | actives 0.48% (n = 360,000) | Fluo-8 calcium fluorescence; scaled to maximal ATP response, vehicle zero | AID 602248; in the data active = activation above about 15%;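 also: untransfected CHO-K1 host cells lacking M1 receptor as counterscreen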
# CHO-K1 Ca PAM: M1 PAM counterscreen hit in parental CHO-K1 cells | actives 0.02% (n = 360,000) | activation, % at 3 µM | AID 602247 | ATP EC20, Fluo-8 calcium fluorescence; 0% at ATP EC20, 100% at ATP max;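 active = activation above the run cutoff, the mean activation of all test compounds plus 3 SD, cut at about 40% in these data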;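 also: peak over basal fluorescence ratio in a 140 s read after ATP addition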
# CHRM1 agonist: agonists of human M1 muscarinic receptor. P11229. CHO-K1 hM1, Fluo-8 calcium fluorescence, agonist mode; 0% DMSO, 100% acetylcholine EC100. activation, % at 3 µM. actives 0.33% (n = 360,000). AID 588814;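 active = activation above the run's mean compound activation plus 3 SD, cut at about 16% in these data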;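 also: peak over basal fluorescence ratio within a 140 s kinetic read after compound addition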
# * hit, by the source's call. In the library only some 2.3% were active in any assay of this set; here they are far more common.
SMILES,M1 PAM,CHO-K1 Ca antag,M1 antag,M1 ag parental,CHO-K1 Ca PAM,CHRM1 agonist
O=C(Nc1cccc(C(F)(F)F)c1)OC1CN2CCC1CC2 (stereo not drawn),-32.1,4.0,102.2*,2.2,-7.3,-10.8
O=C1NC(=O)C(CCc2ccncc2)(CCc2ccncc2)C(=O)N1CCc1ccccc1,6.5,10.4,1.4,17.2*,6.6,-7.1
CC(CC(C#N)(c1ccccc1)c1ccccc1)N(C)C (stereo not drawn),-34.6,-1.6,101.5*,-0.6,7.2,-13.5
Cc1ccc2c(c1)C1CN(C)CCC1N2C(=O)c1cccs1 (stereo not drawn),4.9,-2.3,-12.5,0.5,17.0,-6.7
CC(CN1CCOCC1)C(C#N)(c1ccccc1)c1ccccc1 (stereo not drawn),-22.1,-27.8,6.0,0.9,19.9,-7.0
COc1cccc(C2CCN(C)C2)c1 (stereo not drawn),-1.2,-6.8,-3.8,0.9,15.7,29.0*
CCCn1ncc(CN2CCCC(C(=O)c3cccc(OC)c3)C2)c1C (stereo not drawn),-33.7,-4.6,93.9*,0.5,15.9,-13.6
Nc1ccc2nonc2c1[N+](=O)[O-],4.7,-6.2,3.9,16.6*,19.1,13.6
COc1ccc(SCC2CN(C)CCC2c2ccc(F)cc2)cc1 (stereo not drawn),7.5,-9.3,-9.1,3.1,20.8,4.1
CC(C)C/C(=N/O)c1cn(C)c2ccccc12,15.6,-29.9,-13.7,-0.5,27.6,-15.6
CC(Cc1ccccc1Sc1ccccc1O)N(C)C (stereo not drawn),-23.1,5.4,97.8*,1.9,7.4,-3.9
Cc1cc(O)c(CN2CC=C(c3ccccc3)CC2)cc1C(C)C,14.7,-6.0,-23.4,-0.2,8.1,-2.6

# Source: PubChem BioAssay
